Assay results: the supplement of paper PMC11732987, “Enantioselective OTUD7B fragment discovery through chemoproteomics screening and high-throughput optimisation” (Communications Chemistry, 2025)

What was measured:
Experiment in all cases: log2 ratio of Biotin-Ahx-Ub-VS probe labelling (fragment/DMSO); higher = less target engagement (more negative = stronger competition), active = hit call of the paper (q ≤ 0.05, log2 ratio ≤ -1)
Conditions in all cases: compound concentration: 200 uM; treatment time: 3 h
[1] = biological target: USP34 (UniProt Q70CQ2)
Outline: (§1)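 Labelled DUBs from HEK293T lysate were NeutrAvidin-enriched, digested with LysC and trypsin, and run by diaPASEF LC-MS/MS. Before that, each 495 µg sample in Tris/CHAPS/IGEPAL buffer with protease inhibitors was treated in triplicate with fragment at 200 µM or vehicle for 3 h, then with Biotin-Ahx-Ub-VS at 0.5 µM final for 1 h. Values are average log2 ratios of fragment over vehicle by unpaired t-test, based on global-median-normalised Spectronaut label-free quantities from proteins with ≥2 unique peptides.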

[2] = biological target: T1, USP36 (UniProt Q9P275)
T1 sequence (whole entry): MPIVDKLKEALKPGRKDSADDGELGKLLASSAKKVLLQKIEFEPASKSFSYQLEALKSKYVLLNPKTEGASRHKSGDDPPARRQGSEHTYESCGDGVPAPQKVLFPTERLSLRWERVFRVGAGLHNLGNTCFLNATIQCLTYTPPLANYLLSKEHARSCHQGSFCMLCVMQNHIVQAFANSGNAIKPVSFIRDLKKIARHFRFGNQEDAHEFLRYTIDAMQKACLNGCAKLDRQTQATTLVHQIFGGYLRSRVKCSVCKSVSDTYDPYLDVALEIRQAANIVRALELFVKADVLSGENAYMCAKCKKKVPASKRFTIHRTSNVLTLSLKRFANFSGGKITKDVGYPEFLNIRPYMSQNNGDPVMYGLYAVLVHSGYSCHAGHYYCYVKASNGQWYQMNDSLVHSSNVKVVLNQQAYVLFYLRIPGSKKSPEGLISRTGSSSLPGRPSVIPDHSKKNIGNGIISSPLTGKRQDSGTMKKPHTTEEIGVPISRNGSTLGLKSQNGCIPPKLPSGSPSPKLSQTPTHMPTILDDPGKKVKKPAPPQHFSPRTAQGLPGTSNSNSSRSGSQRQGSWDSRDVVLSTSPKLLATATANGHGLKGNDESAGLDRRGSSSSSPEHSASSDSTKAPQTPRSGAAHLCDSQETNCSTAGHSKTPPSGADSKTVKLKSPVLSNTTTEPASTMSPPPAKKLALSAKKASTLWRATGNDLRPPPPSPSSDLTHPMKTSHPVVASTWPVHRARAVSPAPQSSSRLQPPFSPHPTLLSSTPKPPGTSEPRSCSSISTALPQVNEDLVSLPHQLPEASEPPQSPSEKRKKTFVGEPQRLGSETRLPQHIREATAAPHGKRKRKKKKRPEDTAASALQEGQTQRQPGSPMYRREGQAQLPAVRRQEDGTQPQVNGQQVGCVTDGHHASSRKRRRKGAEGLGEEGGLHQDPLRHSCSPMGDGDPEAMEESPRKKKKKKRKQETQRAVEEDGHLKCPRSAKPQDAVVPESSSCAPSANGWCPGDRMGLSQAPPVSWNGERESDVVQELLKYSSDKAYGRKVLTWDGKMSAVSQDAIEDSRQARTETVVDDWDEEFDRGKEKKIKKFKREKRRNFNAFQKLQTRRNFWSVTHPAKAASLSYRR
Outline: as §1

[3] = biological target: T2, USP38 (UniProt Q8NB14)
T2 sequence (whole entry): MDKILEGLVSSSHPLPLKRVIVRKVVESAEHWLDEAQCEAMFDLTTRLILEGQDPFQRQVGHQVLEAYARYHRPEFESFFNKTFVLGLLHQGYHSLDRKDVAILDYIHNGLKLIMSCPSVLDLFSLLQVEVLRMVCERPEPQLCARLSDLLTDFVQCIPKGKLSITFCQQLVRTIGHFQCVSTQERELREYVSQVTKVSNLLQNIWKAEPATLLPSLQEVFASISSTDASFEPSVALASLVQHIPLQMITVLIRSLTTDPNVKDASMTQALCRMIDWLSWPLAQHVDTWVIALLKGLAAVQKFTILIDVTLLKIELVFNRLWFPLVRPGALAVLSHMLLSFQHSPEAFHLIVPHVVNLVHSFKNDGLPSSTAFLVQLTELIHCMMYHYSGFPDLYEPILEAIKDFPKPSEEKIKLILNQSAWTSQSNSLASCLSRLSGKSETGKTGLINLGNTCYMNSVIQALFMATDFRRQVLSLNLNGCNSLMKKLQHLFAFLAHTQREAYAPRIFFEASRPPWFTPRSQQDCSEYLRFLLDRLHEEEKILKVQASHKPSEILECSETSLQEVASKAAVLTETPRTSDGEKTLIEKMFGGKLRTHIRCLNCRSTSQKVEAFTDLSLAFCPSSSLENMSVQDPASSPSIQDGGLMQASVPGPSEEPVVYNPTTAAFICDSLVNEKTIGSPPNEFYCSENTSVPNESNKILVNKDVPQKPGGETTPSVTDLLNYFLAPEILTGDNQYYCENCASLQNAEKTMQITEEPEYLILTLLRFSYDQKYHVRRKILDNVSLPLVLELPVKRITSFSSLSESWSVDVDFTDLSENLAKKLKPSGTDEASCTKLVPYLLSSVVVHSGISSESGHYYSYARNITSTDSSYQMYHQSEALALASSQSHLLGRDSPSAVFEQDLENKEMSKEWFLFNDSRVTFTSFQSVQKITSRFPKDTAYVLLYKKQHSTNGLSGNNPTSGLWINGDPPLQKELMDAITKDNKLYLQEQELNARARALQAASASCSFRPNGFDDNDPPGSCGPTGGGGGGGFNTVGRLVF
Outline: as §1

[4] = biological target: T3, USP39 (UniProt Q53GS9)
T3 sequence (whole entry): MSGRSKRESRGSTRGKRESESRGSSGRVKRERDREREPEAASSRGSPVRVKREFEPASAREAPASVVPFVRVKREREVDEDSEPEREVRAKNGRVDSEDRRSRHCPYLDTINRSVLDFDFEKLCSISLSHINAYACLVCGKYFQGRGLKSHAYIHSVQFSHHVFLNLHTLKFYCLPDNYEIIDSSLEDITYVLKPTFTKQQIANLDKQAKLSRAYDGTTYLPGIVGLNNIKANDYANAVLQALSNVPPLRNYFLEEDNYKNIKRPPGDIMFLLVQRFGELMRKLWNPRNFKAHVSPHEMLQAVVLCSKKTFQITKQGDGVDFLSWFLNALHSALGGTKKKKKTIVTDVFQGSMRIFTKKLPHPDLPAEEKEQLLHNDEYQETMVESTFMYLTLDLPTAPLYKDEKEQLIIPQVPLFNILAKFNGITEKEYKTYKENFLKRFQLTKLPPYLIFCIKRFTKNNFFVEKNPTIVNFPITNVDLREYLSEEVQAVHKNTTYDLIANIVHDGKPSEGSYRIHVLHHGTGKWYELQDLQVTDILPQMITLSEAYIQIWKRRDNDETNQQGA
Outline: as §1

[5] = biological target: T4, USP4 (UniProt Q13107)
T4 sequence (whole entry): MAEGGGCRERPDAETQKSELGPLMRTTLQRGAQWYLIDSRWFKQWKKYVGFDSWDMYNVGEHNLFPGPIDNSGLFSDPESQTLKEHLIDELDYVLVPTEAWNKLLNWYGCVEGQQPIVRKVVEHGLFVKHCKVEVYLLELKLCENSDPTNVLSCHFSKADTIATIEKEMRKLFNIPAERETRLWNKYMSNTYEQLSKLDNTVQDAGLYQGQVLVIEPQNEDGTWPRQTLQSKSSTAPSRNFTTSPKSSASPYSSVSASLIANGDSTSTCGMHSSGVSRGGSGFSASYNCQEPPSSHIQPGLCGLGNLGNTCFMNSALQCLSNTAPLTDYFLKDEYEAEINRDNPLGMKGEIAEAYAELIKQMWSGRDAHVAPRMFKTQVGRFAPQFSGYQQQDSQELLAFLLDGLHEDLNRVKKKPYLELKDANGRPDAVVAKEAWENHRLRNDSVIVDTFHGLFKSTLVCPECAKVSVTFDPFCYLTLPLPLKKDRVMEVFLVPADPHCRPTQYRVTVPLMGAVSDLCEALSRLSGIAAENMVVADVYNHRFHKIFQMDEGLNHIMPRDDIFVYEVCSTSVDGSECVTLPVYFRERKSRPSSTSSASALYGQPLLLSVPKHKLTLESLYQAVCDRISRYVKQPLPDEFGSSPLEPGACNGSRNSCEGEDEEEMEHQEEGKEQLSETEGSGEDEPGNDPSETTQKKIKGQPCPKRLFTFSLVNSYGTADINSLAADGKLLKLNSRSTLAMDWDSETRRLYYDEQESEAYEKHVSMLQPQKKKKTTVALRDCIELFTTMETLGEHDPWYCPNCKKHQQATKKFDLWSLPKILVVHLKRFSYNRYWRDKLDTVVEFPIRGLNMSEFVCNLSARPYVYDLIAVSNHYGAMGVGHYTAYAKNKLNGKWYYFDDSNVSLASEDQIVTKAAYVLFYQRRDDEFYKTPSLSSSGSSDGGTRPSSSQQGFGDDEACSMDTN
Outline: as §1

Measured: log2 ratio of Biotin-Ahx-Ub-VS probe labelling

Sequence of USP34 (Q70CQ2 whole entry, the tested form may be a part): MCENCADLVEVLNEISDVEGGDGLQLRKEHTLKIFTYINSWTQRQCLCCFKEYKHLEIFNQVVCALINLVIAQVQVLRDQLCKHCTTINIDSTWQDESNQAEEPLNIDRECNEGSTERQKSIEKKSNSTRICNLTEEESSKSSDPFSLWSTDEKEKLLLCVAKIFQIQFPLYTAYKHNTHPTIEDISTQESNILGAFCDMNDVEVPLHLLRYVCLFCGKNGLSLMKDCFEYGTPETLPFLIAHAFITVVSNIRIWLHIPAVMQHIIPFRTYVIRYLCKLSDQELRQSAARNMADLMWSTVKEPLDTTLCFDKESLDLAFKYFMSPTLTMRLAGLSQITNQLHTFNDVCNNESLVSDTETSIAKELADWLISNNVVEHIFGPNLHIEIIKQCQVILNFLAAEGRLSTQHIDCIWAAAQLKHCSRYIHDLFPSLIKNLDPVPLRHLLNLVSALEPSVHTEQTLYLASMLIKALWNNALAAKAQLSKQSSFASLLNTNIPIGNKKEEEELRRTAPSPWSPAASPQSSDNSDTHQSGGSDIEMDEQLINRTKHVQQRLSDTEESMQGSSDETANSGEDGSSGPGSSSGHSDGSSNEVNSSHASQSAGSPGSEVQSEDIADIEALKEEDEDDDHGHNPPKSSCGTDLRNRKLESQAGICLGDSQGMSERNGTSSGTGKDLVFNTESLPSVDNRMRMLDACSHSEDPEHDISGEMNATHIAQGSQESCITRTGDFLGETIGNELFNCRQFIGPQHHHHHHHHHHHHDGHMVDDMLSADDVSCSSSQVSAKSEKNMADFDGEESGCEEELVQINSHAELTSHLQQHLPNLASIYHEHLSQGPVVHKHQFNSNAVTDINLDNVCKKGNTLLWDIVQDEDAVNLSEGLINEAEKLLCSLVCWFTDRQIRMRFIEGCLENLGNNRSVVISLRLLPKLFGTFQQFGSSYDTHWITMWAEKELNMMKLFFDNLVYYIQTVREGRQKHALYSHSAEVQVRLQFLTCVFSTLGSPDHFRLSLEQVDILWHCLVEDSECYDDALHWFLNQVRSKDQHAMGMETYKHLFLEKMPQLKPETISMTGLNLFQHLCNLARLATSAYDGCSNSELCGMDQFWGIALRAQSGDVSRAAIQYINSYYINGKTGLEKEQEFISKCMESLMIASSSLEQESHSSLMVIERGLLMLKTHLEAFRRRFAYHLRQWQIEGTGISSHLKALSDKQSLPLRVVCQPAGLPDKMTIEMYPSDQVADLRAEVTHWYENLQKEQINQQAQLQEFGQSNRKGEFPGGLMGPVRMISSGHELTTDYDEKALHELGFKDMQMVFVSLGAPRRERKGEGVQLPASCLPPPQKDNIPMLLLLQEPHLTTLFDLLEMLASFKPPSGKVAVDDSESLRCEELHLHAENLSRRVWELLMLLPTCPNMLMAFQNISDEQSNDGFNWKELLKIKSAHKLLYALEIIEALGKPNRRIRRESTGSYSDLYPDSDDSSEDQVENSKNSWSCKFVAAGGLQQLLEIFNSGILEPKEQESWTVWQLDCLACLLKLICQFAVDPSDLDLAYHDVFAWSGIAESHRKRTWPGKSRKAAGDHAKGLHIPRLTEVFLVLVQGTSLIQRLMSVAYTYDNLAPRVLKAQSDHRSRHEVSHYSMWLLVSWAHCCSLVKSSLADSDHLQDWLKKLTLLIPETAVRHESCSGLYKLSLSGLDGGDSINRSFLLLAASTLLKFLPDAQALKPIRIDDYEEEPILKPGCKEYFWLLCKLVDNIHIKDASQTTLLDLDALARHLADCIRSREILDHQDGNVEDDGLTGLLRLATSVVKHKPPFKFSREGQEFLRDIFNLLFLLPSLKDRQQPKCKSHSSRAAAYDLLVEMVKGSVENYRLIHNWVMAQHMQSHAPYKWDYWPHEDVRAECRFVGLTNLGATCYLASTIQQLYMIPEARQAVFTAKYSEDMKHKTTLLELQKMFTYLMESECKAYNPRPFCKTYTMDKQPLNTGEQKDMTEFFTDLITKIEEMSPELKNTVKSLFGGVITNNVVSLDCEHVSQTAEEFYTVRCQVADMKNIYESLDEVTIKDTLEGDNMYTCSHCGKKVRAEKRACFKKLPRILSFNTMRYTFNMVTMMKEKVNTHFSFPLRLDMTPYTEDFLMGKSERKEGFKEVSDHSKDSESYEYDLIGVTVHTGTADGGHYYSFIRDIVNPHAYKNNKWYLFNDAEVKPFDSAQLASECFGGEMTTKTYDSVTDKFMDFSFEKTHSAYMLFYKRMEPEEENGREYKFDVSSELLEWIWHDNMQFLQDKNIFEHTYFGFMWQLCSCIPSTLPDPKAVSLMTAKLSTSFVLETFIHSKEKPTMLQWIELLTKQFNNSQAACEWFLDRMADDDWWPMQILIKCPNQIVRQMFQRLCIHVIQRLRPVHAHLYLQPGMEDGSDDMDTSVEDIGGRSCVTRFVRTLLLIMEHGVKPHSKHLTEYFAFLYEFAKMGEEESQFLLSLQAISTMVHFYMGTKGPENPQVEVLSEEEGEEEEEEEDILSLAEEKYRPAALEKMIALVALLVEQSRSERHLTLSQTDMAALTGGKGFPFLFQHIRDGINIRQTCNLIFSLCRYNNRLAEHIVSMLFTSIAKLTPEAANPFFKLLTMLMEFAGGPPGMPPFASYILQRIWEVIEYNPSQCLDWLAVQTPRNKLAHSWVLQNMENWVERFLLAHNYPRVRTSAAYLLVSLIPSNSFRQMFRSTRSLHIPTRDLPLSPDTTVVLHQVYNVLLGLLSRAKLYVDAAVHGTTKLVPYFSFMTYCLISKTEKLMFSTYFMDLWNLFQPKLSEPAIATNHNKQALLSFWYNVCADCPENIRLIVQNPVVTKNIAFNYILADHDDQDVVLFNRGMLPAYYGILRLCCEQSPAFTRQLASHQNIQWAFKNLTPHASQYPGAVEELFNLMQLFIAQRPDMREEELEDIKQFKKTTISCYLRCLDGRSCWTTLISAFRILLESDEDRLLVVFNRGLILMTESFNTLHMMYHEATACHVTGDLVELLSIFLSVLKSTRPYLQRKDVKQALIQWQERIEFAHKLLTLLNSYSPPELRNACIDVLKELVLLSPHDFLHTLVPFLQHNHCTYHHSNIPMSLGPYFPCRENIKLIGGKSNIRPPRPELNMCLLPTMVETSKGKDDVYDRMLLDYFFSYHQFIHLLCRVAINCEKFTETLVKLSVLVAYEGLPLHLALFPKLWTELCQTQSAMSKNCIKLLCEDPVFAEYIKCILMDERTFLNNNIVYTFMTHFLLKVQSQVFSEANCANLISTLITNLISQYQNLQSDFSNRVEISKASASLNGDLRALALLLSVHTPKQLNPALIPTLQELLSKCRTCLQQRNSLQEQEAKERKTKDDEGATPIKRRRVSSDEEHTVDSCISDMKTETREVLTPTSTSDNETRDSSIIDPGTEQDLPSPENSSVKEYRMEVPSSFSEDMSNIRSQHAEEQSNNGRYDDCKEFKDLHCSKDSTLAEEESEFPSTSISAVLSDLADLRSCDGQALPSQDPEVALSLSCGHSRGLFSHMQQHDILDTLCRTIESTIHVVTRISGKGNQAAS

CC(C)n1nccc1NC(=O)CCl
inactive: [1] -0.109 | [2] -0.0105 | [3] -0.0818 | [4] -0.252 | [5] -0.0708
